Results on 99 molecules are retold here after PubChem BioAssay AID624330 (Southern Research Specialized Biocontainment Screening …, 2012).

Molecules are shown by their SMILES. Out of some 340,000 compounds screened, about 2,100 (0.62%) were called active.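 How the source made its calls: active means first-screen hits whose inhibition reached a set limit at any dose in the follow-up dose series; inconclusive means inhibition above the set first-screen limit but never retested; inactive means the rest.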 Not all results are given here. Measured potencies and affinities stand elsewhere.

The target of this assay is Rac GTPase-activating protein 1 (Homo sapiens) (UniProt Q9H0H5). The assay is described as follows: MgcRacGAP GTPase-activating activity inhibitors, confirmation, biochemical, ADP Hunter fluorescence, primary and confirmatory (AID 624330).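 Further: fluorescence reports GDP produced by GAP-driven GTP hydrolysis.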 The settings on record: MgcRacGAP-stimulated Rac1 GTP hydrolysis, at 30 µM, hits give high values, GST-tagged Rac1 F28L mutant substrate.
Chain of Rac GTPase-activating protein 1 (Homo sapiens) (Q9H0H5 whole entry, looked up): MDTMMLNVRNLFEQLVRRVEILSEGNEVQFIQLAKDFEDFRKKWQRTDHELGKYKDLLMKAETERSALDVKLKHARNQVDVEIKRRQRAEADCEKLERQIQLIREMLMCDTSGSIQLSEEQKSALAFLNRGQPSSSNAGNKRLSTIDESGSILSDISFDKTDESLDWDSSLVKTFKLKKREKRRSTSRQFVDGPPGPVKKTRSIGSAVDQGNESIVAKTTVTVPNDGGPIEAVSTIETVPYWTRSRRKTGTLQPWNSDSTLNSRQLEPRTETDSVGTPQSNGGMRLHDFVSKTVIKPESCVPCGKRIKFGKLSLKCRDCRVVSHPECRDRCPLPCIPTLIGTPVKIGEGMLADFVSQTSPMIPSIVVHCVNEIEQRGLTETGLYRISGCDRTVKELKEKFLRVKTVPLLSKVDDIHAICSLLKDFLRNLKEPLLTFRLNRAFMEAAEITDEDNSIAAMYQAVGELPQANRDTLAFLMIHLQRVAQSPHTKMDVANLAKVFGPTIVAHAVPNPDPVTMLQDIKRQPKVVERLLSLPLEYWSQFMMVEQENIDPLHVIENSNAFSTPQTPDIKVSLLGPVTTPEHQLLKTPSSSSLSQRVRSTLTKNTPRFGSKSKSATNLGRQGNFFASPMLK
For orientation: inhibition means the relative decrease from the control value, in per cent. Regarding `O=C(N/N=C/c1cccc(C(F)(F)F)c1)c1ccc(O)cc1`, the inhibition was 6.36% (inactive).
As for `CC(C)(C)c1cc(C(=O)N/N=C/c2ccc(F)cc2)n(-c2ccccc2)n1`, the figure is 6.73% (inactive); as for `O=C(NN=Cc1ccc(F)cc1)c1ccccc1NS(=O)(=O)c1cccs1`, 5.29% (inactive); as for `CC(C)(C)c1cc(C(=O)N/N=C/c2ccccc2O)n(-c2ccccc2)n1`, 2.15% (inactive).
As to `O=C(O)c1ccc(C=NNC(=O)c2ccccc2NS(=O)(=O)c2cccs2)cc1`, the inhibition is 7.04% (inactive).
In the case of `O=C(Nc1ccccc1C(=O)N/N=C/c1ccncc1)c1ccccc1` it was 9.96% (inactive); in that of `O=C(Nc1ccccc1C(=O)N/N=C/c1ccco1)c1ccccc1`, 7.26% (inactive); in that of `O=C(N/N=C/c1ccc(C(F)(F)F)cc1)c1ccc(O)cc1`, 8.28% (inactive).
As for `O=C(CSc1nnc(C2CC2)n1-c1ccccc1)NC1CCS(=O)(=O)C1` (centres undefined), the inhibition is -2.5% (inactive).
As for `CCOC(=O)c1cc(C)nn1-c1nc(Cl)cc(OC)n1`, the figure is 5.27% (inactive); as for `COC(=O)c1ccccc1NC(=O)Oc1ccc(C(C)C)cc1`, 8.33% (inactive).
With `Cc1ccc(NS(=O)(=O)c2ccc(-n3cccn3)cc2)nc1`, the inhibition was 4.91% (inactive).
For `COc1ccc(S(=O)(=O)N2CCCCC2)cc1NC(=O)C1CSC2(C)CCC(=O)N12` (centres undefined), the inhibition is 5.04% (inactive).
In the case of `CC(C)(C)C(=O)NC(=S)NNC(=O)C(c1ccccc1)c1ccccc1` it was 6.5% (inactive).
In the case of `O=C(O)CC/C(=N/NC(=O)CNC(=O)c1ccc2c(c1)OCCO2)c1ccccc1` it was 3.51% (inactive); in that of `CCOC(=O)C(=O)Nc1cccc(C(=O)OCC)c1`, -6.93% (inactive).
As to `COc1ccc(/C=N/NC(=O)Nc2cccc3nsnc23)cc1OC`, the inhibition is 6.64% (inactive).
As for `O=C(NN=Cc1cc(Br)c(O)c(Br)c1)c1ccccc1NS(=O)(=O)c1cccs1`, the inhibition is 15.4% (inactive).
In the case of `COc1ccc(/C=N/NC(=O)Nc2cccc3nsnc23)cc1` it was -1.96% (inactive); in that of `O=C(NN=Cc1c(F)cccc1F)c1ccccc1NS(=O)(=O)c1cccs1`, 3.9% (inactive); in that of `CC(NC(=O)c1ccccc1)C(=O)N/N=C/c1ccc(O)cc1` (centres undefined), 27% (inactive).
Regarding `COc1ccc(C=NNC(=O)c2ccccc2NS(=O)(=O)c2cccs2)cc1O`, the inhibition is 12.1% (inactive).
For `COc1ccccc1/C=N/NC(=O)C(NC(=O)c1ccccc1)=C(C)C`, the inhibition was 4.44% (inactive).
Take `COc1cc(C=NNC(=O)c2ccccc2NS(=O)(=O)c2cccs2)cc(OC)c1O`: the inhibition is 9.93% (inactive).
On to `COc1ccc(-c2cc(-c3ccccc3)nc(N3CCCC3)n2)cc1OC`, for which the inhibition is 3.15% (inactive).
As for `Cc1cc(C)c(C)c(S(=O)(=O)NCCCN2CCCC2=O)c1C`, the figure is 5.47% (inactive); as for `CC(C)(C)c1ccc(N2C(=O)CC(c3ccccc3)C2=O)cc1` (centres undefined), 4.86% (inactive).
In the case of `Cc1nc(N2CCN(C(=O)c3ccco3)CC2)c(C#N)c2c1CCCC2` it was 5.84% (inactive); in that of `COc1cccc(C(=O)N2CCN(Cc3ccccc3Br)CC2)c1`, 21.5% (inactive).
In the case of `COc1cc(C(=O)N2CCN(Cc3ccc4c(c3)OCO4)CC2)cc(OC)c1OC` it was 13.3% (inactive); in that of `Cc1cc(C)cc(C(=O)N2CCN(Cc3ccc4c(c3)OCO4)CC2)c1`, 0.95% (inactive).
Turning to `COc1cc(OC)cc(C(=O)N2CCN(Cc3ccccc3C(F)(F)F)CC2)c1`, the inhibition is 11.6% (inactive).
Regarding `CCOCC(=O)N1CCN(Cc2ccc3c(c2)OCO3)CC1`, the inhibition is -16% (inactive).
Take `COc1ccccc1C(=O)N1CCN(Cc2ccc3c(c2)OCO3)CC1`: the inhibition is 2.13% (inactive).
For `CCOC(=O)N1CCN(Cc2ccc3c(c2)OCO3)CC1`, the inhibition is 11.9% (inactive).
Turning to `COc1cccc(C(=O)N2CCN(Cc3ccc4c(c3)OCO4)CC2)c1OC`, the inhibition is 9.39% (inactive).
In the case of `Cc1ccccc1NC(=O)N1CCCC1C(=O)NCc1cccs1` (centres undefined) it was 11.4% (inactive).
In the case of `CC(=O)Nc1ccc(CN2CCc3c([nH]c4ccccc34)C2C(C)(C)C)cc1` (centres undefined) it was 6.78% (inactive); in that of `CCCc1n[nH]c2c1/C(=N/O)CC(c1ccccc1)C2` (centres undefined), 12.8% (inactive).
In the case of `COc1cc(C)c(S(=O)(=O)N2CCCC2)cc1C` it was 4.75% (inactive); in that of `CN(Cc1ccccc1)C(=O)COC(=O)c1ccc(S(=O)(=O)N(C)C)cc1`, 9.46% (inactive).
On to `O=C1C=C(c2ccccc2)C(O)(c2ccccc2)C1` (centres undefined), for which the inhibition is 4.42% (inactive).
Consider `CC1CN(C(=O)CS(=O)(=O)Cc2ccc(Cl)cc2)CC(C)O1` (centres undefined), for which the inhibition is 6.85% (inactive).
As for `O=C(/C=C/Nc1ccc(F)cc1)c1ccc(Oc2ncccn2)cc1`, the figure is 10.5% (inactive); as for `CCCCNS(=O)(=O)c1ccc2nc(SCC(=O)Nc3sccc3C#N)[nH]c2c1`, 4.59% (inactive); as for `COC(=O)C1CCN(C(=O)Cc2ccc(OC)c(OC)c2)CC1`, -0.01% (inactive).
In the case of `COc1ccc(Cc2nnc(NC(=O)Cc3cccs3)s2)cc1OC` it was 4.75% (inactive).
As for `O=C(Cc1cccs1)Nc1nnc(Cc2ccccc2)s1`, the figure is 22.3% (inactive).
In the case of `CC1=NNC(=O)C1CC(=O)N/N=C(\C)c1cccs1` (centres undefined), the inhibition was 3.05% (inactive).
In the case of `O=C(CCN1C(=O)c2cccc3cccc(c23)C1=O)Nc1ccccc1` it was 2.77% (inactive); in that of `C=CCN1C(=O)CSC1=Nc1cccc(O)c1`, 3.76% (inactive); in that of `C=CCN1C(=O)CSC1=Nc1ccc(C(=O)O)cc1`, 6.53% (inactive).
As for `COc1ccc(N=C2SCC(=O)N2c2ccc(OC)cc2)cc1`, the figure is -0.28% (inactive); as for `CN1C(=O)CSC1=Nc1ccc(F)cc1`, 4.45% (inactive); as for `O=C(NCCN1C(=O)S/C(=C\c2ccccc2Cl)C1=O)C1=COCCO1`, 3.87% (inactive).
On to `COc1cc2c(cc1OC)C(C)N(C(=S)Nc1ccccc1)CC2` (centres undefined), for which the inhibition was 7.46% (inactive).
In the case of `NC(c1ccncc1)c1ccc(Cl)cc1` (centres undefined) it was 13.9% (inactive); in that of `COC(=O)c1cccc(N2C(=O)c3ccccc3S2(=O)=O)c1`, 0.68% (inactive).
Regarding `O=C(O)c1cccc(N2CCCC2)c1`, the inhibition was 15.6% (inactive).
Regarding `COC(=O)c1cccc(N2CCCC2=O)c1`, the inhibition was 9.18% (inactive).
In the case of `O=C(O)c1cccc(N2CCCC2=O)c1` it was 5.07% (inactive).
In the case of `CCCN(CCC)Cc1c(C(=O)N/N=C/CCc2ccccc2)nnn1-c1nonc1N` it was 11.3% (inactive).
As for `Nc1ncc2c(n1)CCN(c1ccc([N+](=O)[O-])cc1)C2`, the figure is 7.74% (inactive); as for `CC[C@H](C)[C@@H](C(=O)N1CCNCC1)n1cc([C@@H](N)CC(C)C)nn1`, 0.32% (inactive); as for `CC(C)(C)c1ccc(/C=N/Nc2cccc(C(=O)O)c2)cc1`, 6.23% (inactive).
For the molecule `O=C(O)c1cccc(N/N=C/c2ccc(-c3ccccc3)cc2)c1`, the inhibition was -7.28% (inactive).
In the case of `CN(C)c1ccc(/C=N/Nc2cccc(C(=O)O)c2)cc1` it was -3.06% (inactive).
As for `Cc1ccsc1/C=N/NC(=O)Nc1ccccc1`, the figure is 1.94% (inactive).
In the case of `O=C(O)c1cccc(N/N=C/c2cn(-c3ccccc3)nc2-c2cccs2)c1`, the inhibition was 3.09% (inactive).
For the molecule `O=C(O)c1cccc(N/N=C/c2cccc3ccccc23)c1`, the inhibition was 8.13% (inactive).
In the case of `Cc1ccc(NC(=O)CN2C(=O)NC3(CCc4ccccc43)C2=O)cc1` (centres undefined) it was -6.82% (inactive); in that of `CC(=O)c1ccc(NC(=O)CN2C(=O)NC3(CCc4ccccc43)C2=O)cc1` (centres undefined), 1.63% (inactive).
For the molecule `CCOc1cccc(NC(=O)c2ccc(S(=O)(=O)N3CCCC3)cc2)c1`, the inhibition is 3.15% (inactive).
Consider `O=S(=O)(c1ccccc1)c1nc(-c2ccco2)oc1NCCCN1CCOCC1`, for which the inhibition is 8.7% (inactive).
With `O=C(/C=C/c1ccc(Cl)cc1Cl)Nc1cccc(S(=O)(=O)NC2=NCCCCC2)c1`, the inhibition was 5.67% (inactive).
In the case of `Nc1cc(Cl)ccc1Oc1ccccc1` it was 11.6% (inactive); in that of `Nc1cc(Cl)ccc1Oc1ccc(Cl)cc1`, 0.58% (inactive).
Turning to `COc1ccc(C(=O)COC(=O)CNC(=O)c2ccccc2)cc1F`, the inhibition was 4.02% (inactive).
As for `CCOC(=O)c1cnc(SCC(=O)Nc2cc(OC)ccc2OC)nc1N`, the figure is 3.73% (inactive).
`CSCCC(NC(=O)c1ccccc1Cl)C(=O)NCc1ccncc1` (centres undefined): the inhibition was 6.71% (inactive).
As for `CC1CCCN(CCOc2ccc(Br)cc2)C1` (centres undefined), the figure is 12% (inactive).
Regarding `CC1CCCN(CCCOc2ccccc2-c2ccccc2)C1` (centres undefined), the inhibition was 18.1% (inactive).
In the case of `O=C(/C=C/c1ccco1)NCC1CCCO1` (centres undefined) it was 19.1% (inactive).
Turning to `CC(C)(C)C(=O)Cn1c(=O)n(-c2ccc(F)cc2F)c(=O)c2sccc21`, the inhibition is 13.1% (inactive).
In the case of `CNC(=S)N1N=C(c2ccc(C)cc2)CC1c1ccc(OC)c(OC)c1` (centres undefined) it was 2.99% (inactive); in that of `CC(=O)C[C@H]1c2cc(C(F)(F)F)ccc2S(=O)(=O)N1c1ccc(N(C)C)cc1`, 16.3% (inactive).
As to `COC(=O)C[C@H]1c2cc(F)ccc2S(=O)(=O)N1c1ccc(N(C)C)cc1`, the inhibition is 22.8% (inactive).
Regarding `COc1ccc(-n2ncc3c2CC(C)(C)CC3NC(=O)CCn2cncn2)cc1` (centres undefined), the inhibition is 4.79% (inactive).
As for `COc1ccc(-n2c(=O)c3c(C)c(C)sc3n(Cc3cccc(F)c3)c2=O)c(OC)c1`, the figure is 9.42% (inactive).
As for `CC(=O)Nc1cccc(NC(=O)c2ccccc2OCc2ccccc2)c1`, the figure is 9.89% (inactive); as for `Cc1ccc(S(=O)(=O)Nc2ccc(Nc3ccccc3)cc2)cc1`, 24.2% (inactive); as for `O=C(Nc1ccccc1)c1ccccc1OCc1ccc(F)cc1`, 13.5% (inactive).
As for `CC(=O)Nc1ccccc1`, the figure is 3.65% (inactive); as for `CC(=O)Nc1ccc(NC(=O)Nc2ccccc2)cc1`, -3.27% (inactive).
Turning to `CC(=O)Nc1ccc(NS(=O)(=O)c2ccccc2)cc1`, the inhibition is 5.08% (inactive).
As for `Cc1cccc(NC(=O)CC(C)(C)C)c1`, the inhibition was 5.55% (inactive).
Turning to `CC(C)(C)CC(=O)Nc1ccc(C(N)=O)cc1`, the inhibition was 5.87% (inactive).
In the case of `COc1cc(-c2ccccc2)[nH]c(=S)n1` it was 9.57% (inactive); in that of `CC(Sc1nc(=O)cc(N)n1CCc1ccccc1)C(=O)NCc1ccccc1` (centres undefined), 3.88% (inactive).
